# Measurements reported in PubChem BioAssay.
# Molecular target: Fibroblast growth factor 2 (Homo sapiens) (UniProt P09038)
# Assay: basic fibroblast growth factor binding to printed compounds – biochemical, small-molecule microarray, 635/667 nm fluorescence, primary screen (AID 1133)
# Settings: FGF2, fluorescence 635/667, higher = more signal
# Chain of Fibroblast growth factor 2 (Homo sapiens) (P09038 whole entry, looked up): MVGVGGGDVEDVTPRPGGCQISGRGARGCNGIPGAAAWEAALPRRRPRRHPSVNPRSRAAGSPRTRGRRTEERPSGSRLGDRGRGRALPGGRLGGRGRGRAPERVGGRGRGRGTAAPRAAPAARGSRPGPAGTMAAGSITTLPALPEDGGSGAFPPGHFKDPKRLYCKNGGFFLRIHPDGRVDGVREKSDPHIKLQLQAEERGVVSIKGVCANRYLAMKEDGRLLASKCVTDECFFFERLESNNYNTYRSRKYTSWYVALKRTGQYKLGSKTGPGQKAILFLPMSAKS
row,Compound,composite z-score
1,CC(=O)NCCCC[C@@H]1NC(=O)[C@H]2C[C@@H](C(=O)NCCCCCCNC(=O)CS)[C@@H](c3ccc(O)cc3)N2C1=O,0.141
2,COCCOC(=O)N1C(=O)[C@@]2(c3cc(C#CC4(O)CCCCCC4)ccc31)[C@H](c1ccc(OCCO)cc1)N1[C@H](c3ccccc3)[C@H](c3ccccc3)OC(=O)[C@H]1[C@@H]2C(=O)N1CCN(c2ncccn2)CC1,0.758
3,CCCCCN1CC=CC23O[C@@H]4/C=C\CCC(C)OC(=O)C4[C@H]2C(=O)N(C(C)CO)[C@@H]3C1=O (stereo partly specified),-0.556
4,COc1ccc(C#Cc2ccc3c(c2)[C@]2(C(=O)N3)[C@H](C(=O)NC[C@H](O)c3ccccc3)[C@H]3C(=O)O[C@H](c4ccccc4)[C@H](c4ccccc4)N3[C@@H]2c2ccc(O)cc2)cc1,0.811
5,COc1ccc(C#Cc2ccc3c(c2)[C@]2(C(=O)N3)[C@H](c3ccccc3OCCO)N3[C@H](c4ccccc4)[C@H](c4ccccc4)OC(=O)[C@H]3[C@@H]2C(=O)Nc2nc3ccccc3s2)cc1,1.19
6,CN1C(=O)C2C=CC(C(O)c3ccco3)N(Nc3ccccc3)C2C1=O (stereo unspecified),0.33

# Tested on: not listed separately
# Assay: JC-1 mitochondrial potential readout, lung cancer cells – cell-based, A549, JC-1 fluorescence, basal, 24 h, 100 nL, profiling panel (AID 1138);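 also: A549 lung adenocarcinoma cells under basal conditions with no added stimulus; test concentration not given here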
# Settings: higher = more signal
row,Compound,z-score
1,COCCOC(=O)N1C(=O)[C@@]2(c3cc(C#CCC(C(=O)OC)C(=O)OC)ccc31)[C@H](c1ccccc1OCCO)N1[C@H](c3ccccc3)[C@H](c3ccccc3)OC(=O)[C@H]1[C@@H]2C(=O)N1CCN(c2ncccn2)CC1,-0.895
2,C=CCC(OC(C)=O)[C@@H]1[C@@H](N(Cc2ccc(-c3ccccc3)cc2)C(=O)c2cccc3ccccc23)c2cc(OCCCO)ccc2N1C(=O)c1ccc(-c2ccccc2)cc1 (stereo partly specified),1.68
3,O=C(NCCO)C1=C[C@H](Oc2ccccc2I)[C@@H](O)[C@H](N(Cc2ccco2)C(=O)Cc2ccccc2)C1,-1.18
4,C#C[C@H](O[Si](C#Cc1ccc(Oc2ccccc2)cc1)(C(C)C)C(C)C)c1ccccc1,-1.83
5,CC1CC/C=C\[C@H]2OC34C=CCN(Cc5ccccc5)C(=O)[C@H]3N(CCCO)C(=O)[C@@H]4C2C(=O)O1 (stereo partly specified),-0.178
6,CCOC(=O)C[C@H]1[C@H](OC(=O)c2ccc(C(=O)c3ccccc3)cc2)[C@@H](NC(=O)c2ccccc2)c2cc(OCCCO)ccc2N1C(=O)Cc1ccc(OC)cc1,2.33
7,CC(C)CNC(=O)[C@@]1(Cc2ccccc2I)c2ccccc2C(=O)N(C2CCCCC2)[C@H]1c1ccc(CO)cc1,1.57
8,Cc1ccc(S[C@]2(C(=O)NCCCN(C)C)CC(=O)N(Cc3ccccc3C(F)(F)F)[C@@H]2c2ccc(CO)cc2)cc1,0.566
9,C=CC[C@]1(C(=O)NCCCOC)N=C(c2ccc(OCCCO)cc2)O[C@H]1c1ccccc1CN=[N+]=[N-],2.04
10,Cc1ccc(S[C@]2(C(=O)NCCCN(C)C)CC(=O)N(Cc3cc(C(F)(F)F)cc(C(F)(F)F)c3)[C@@H]2c2ccc(CO)cc2)cc1,0.134
11,CCCC[C@H]1OB(O)C[C@H]2C1=C(COC)Cn1c(=O)n(-c3ccccc3)c(=O)n12,-0.514
12,COc1ccc(/C=C/C=O)cc1,0.769
13,NC(=O)NCC#Cc1ccc2c(c1)[C@]1(C(=O)N2)[C@H](c2ccccc2OCCO)N2[C@H](c3ccccc3)[C@H](c3ccccc3)OC(=O)[C@H]2[C@@H]1C(=O)Nc1nc2ccccc2s1,-2.13
14,C=CCC(OC(C)=O)[C@@H]1[C@@H](N(Cc2ccc(-c3ccccc3)cc2)C(=O)c2ccc(-c3ccccc3)cc2)c2cc(OCCCO)ccc2N1C(=O)Cc1ccc2ccccc2c1 (stereo partly specified),0.857
15,Cc1ccc(N2C(=O)c3ccccc3[C@@H](C(=O)NC3CC3)[C@@H]2c2ccc(CO)cc2)nc1,-0.487
16,COCCCNC(=O)[C@@]1(C)c2ccccc2C(=O)N(C(C)C)[C@H]1c1ccc(CO)cc1,0.168
17,COC(=O)[C@@]1(Cc2ccc(OC)cc2)[C@@H]2C(=CC(=O)[C@H]2CC(=O)C(=O)N2CCCC2)CN1C(=O)c1ccccc1,1.55
18,C=C(COC)/C(=C/C[C@@H](OC(=O)c1ccncc1)c1ccc(CO)o1)c1cc(C(=O)OC)ccc1OC,0.526

row,Compound,z-score
1,NC(=O)NCC#Cc1ccc2c(c1)[C@]1(C(=O)N2)[C@H](C(=O)Nc2nc3ccccc3s2)[C@H]2C(=O)O[C@H](c3ccccc3)[C@H](c3ccccc3)N2[C@@H]1c1ccccc1OCCO,-2.46
2,COc1ccc(C(=O)Nc2ccc(CN3C(=O)[C@]4(O[C@H](CCO)[C@@H]([Si](C)(C)c5ccc(OC)cc5)[C@@H]4C)c4ccccc43)cc2)cc1,-1.41
3,COc1cc2c(cc1OC)CN(C(=O)[C@@H]1[C@H]3C(=O)O[C@H](c4ccccc4)[C@H](c4ccccc4)N3[C@H](c3ccc(O)cc3)[C@@]13C(=O)Nc1ccccc13)CC2,-0.379
4,[N-]=[N+]=Nc1ccccc1[C@@H]1OC(c2ccc(OCCCO)cc2)=N[C@]1(CCS(=O)(=O)c1ccccc1)C(N)=O,-0.995
5,COC(=O)[C@@]1(Cc2ccc(F)cc2)[C@H]2c3cc(C(=O)N4CCCC4)n(CCCNc4ncc(C(F)(F)F)cc4Cl)c3C[C@H]2CN1C(=O)c1ccccc1,0.742
6,[N-]=[N+]=Nc1ccccc1[C@@H]1OC(c2ccc(OCCCO)cc2)=N[C@]1(Cc1ccccc1)C(=O)N1CCOCC1,1.53
7,C=CCC(OC(C)=O)[C@@H]1[C@@H](N(Cc2ccc(-c3ccccc3)cc2)C(=O)Cc2ccc(OC)cc2)c2cc(OCCCO)ccc2N1C(=O)Cc1ccc2ccccc2c1 (stereo partly specified),0.112
8,CC1(C)C2C=C(C(O)C3C=CC4C(=O)NC(=O)C4N3Nc3ccc(Cl)cc3Cl)C[C@@H]1C2 (stereo partly specified),-1.44
9,CO[C@H]1O[C@H](CO)[C@@H](OC(=O)Nc2cccc(F)c2)[C@H](OC(=O)Nc2ccccc2)[C@@H]1OC(=O)Nc1ccccc1,0.0874
10,COc1ccc(C(O)C2C=CC3C(=O)N(Cc4ccccc4)C(=O)C3N2n2cnnc2)cc1OCc1ccccc1 (stereo unspecified),-1.03
11,COC(=O)[C@@]1(Cc2ccc(OC)cc2)[C@H]2c3cc(C(=O)N4CCCC4)n(Cc4ccc(C)c(F)c4F)c3C[C@H]2CN1C(=O)c1ccccc1,1.41
12,CC(=O)NCCCC[C@@H]1NC(=O)[C@H]2C[C@@H](C(=O)NCCCCCCNC(=O)CS)[C@@H](c3ccc(O)cc3)N2C1=O,-1.08
13,COCCOC(=O)N1C(=O)[C@@]2(c3cc(C#CC4(O)CCCCCC4)ccc31)[C@H](c1ccc(OCCO)cc1)N1[C@H](c3ccccc3)[C@H](c3ccccc3)OC(=O)[C@H]1[C@@H]2C(=O)N1CCN(c2ncccn2)CC1,-1.1
14,CCCCCN1CC=CC23O[C@@H]4/C=C\CCC(C)OC(=O)C4[C@H]2C(=O)N(C(C)CO)[C@@H]3C1=O (stereo partly specified),0.157
15,COc1ccc(C#Cc2ccc3c(c2)[C@]2(C(=O)N3)[C@H](C(=O)NC[C@H](O)c3ccccc3)[C@H]3C(=O)O[C@H](c4ccccc4)[C@H](c4ccccc4)N3[C@@H]2c2ccc(O)cc2)cc1,-1.57
16,COc1ccc(C#Cc2ccc3c(c2)[C@]2(C(=O)N3)[C@H](c3ccccc3OCCO)N3[C@H](c4ccccc4)[C@H](c4ccccc4)OC(=O)[C@H]3[C@@H]2C(=O)Nc2nc3ccccc3s2)cc1,-2.28
17,CN1C(=O)C2C=CC(C(O)c3ccco3)N(Nc3ccccc3)C2C1=O (stereo unspecified),0.207
